{"source": "ChEMBL document CHEMBL2218924", "about": "“A broad activity screen in support of a chemogenomic map for kinase signalling research and drug discovery” (Biochem J, 2013)", "key": {"[1]": {"molecular_target": "T1, Serine/threonine-protein kinase TBK1 (Homo sapiens) (UniProt Q9UHD2)", "T1 sequence (whole entry)": "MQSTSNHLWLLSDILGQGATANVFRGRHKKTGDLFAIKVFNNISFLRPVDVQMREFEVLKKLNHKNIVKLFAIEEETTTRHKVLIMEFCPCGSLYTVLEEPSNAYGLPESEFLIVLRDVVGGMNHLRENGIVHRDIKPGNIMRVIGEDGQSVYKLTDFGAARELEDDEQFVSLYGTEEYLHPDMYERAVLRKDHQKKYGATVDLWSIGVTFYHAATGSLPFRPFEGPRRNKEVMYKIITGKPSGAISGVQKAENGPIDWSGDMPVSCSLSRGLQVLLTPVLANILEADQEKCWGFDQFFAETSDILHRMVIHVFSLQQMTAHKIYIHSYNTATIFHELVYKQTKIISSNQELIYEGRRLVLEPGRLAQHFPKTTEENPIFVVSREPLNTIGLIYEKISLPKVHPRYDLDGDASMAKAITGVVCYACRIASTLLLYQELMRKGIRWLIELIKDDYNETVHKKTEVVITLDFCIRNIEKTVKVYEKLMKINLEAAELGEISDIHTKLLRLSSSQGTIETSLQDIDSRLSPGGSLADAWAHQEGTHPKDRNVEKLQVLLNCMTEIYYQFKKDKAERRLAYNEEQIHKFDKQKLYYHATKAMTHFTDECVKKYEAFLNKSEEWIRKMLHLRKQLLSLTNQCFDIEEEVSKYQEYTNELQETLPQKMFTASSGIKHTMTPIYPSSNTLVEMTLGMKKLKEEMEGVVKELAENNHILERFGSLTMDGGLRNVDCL", "conditions": "at 10 µM"}, "[2]": {"molecular_target": "T2, TGF-beta receptor type-1 (Homo sapiens) (UniProt P36897)", "T2 sequence (whole entry)": "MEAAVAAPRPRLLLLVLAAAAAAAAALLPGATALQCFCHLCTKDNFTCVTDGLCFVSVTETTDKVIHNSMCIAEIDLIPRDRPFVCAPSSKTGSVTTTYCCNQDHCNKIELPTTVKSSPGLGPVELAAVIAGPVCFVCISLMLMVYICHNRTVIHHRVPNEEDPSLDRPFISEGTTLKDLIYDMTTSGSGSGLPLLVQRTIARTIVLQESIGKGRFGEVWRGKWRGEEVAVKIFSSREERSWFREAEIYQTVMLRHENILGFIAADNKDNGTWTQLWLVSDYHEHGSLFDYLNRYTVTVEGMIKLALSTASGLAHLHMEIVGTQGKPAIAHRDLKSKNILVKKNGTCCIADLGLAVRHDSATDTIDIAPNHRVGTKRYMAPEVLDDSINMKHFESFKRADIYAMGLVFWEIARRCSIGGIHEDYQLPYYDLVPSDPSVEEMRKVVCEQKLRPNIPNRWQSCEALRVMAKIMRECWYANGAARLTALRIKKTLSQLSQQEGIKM", "conditions": "at 1 µM"}, "[3]": {"molecular_target": "T2, TGF-beta receptor type-1 (Homo sapiens)", "conditions": "at 10 µM"}, "[4]": {"molecular_target": "Insulin-like growth factor 1 receptor (Homo sapiens) (UniProt P08069)", "sequence (P08069 31-736 limits assumed)": "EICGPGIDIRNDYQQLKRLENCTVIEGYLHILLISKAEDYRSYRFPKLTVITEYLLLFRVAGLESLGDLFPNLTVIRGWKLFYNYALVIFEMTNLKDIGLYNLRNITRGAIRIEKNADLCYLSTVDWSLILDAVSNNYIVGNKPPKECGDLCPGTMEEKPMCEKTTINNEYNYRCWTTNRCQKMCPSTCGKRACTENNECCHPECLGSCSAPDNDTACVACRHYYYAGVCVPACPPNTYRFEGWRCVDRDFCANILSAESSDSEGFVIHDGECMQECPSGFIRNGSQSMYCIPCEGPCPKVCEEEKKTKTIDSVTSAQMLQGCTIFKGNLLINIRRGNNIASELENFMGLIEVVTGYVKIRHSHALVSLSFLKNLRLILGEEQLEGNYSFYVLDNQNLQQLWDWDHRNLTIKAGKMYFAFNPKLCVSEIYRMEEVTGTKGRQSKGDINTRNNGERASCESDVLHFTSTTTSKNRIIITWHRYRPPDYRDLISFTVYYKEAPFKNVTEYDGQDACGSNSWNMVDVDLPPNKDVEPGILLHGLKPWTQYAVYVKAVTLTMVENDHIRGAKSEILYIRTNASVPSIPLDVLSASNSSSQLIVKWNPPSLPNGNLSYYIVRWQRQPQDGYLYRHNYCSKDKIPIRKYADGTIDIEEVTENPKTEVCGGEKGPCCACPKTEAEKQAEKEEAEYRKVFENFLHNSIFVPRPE", "sequence (P08069 741-1367 limits assumed)": "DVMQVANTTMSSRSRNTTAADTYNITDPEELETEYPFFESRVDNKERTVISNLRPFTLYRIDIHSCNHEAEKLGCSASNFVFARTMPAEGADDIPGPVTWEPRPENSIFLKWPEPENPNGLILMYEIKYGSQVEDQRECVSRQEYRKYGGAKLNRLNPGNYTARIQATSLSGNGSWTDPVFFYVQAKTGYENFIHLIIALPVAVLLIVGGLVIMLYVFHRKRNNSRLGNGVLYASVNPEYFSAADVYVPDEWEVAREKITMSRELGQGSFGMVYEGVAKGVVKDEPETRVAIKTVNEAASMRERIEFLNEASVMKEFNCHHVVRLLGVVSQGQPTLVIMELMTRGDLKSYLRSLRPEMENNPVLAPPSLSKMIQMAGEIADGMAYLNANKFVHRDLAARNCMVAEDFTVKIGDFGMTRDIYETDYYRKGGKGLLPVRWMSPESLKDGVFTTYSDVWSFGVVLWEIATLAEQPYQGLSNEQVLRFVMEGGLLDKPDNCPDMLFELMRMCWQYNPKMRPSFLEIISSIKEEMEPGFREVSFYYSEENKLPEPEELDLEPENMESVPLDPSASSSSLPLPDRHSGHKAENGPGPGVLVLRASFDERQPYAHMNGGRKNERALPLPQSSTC", "conditions": "at 1 µM"}, "[5]": {"molecular_target": "Insulin-like growth factor 1 receptor (Homo sapiens) (UniProt P08069)", "conditions": "at 10 µM"}, "[6]": {"molecular_target": "T3, Inhibitor of nuclear factor kappa-B kinase subunit alpha (Homo sapiens) (UniProt O15111)", "T3 sequence (whole entry)": "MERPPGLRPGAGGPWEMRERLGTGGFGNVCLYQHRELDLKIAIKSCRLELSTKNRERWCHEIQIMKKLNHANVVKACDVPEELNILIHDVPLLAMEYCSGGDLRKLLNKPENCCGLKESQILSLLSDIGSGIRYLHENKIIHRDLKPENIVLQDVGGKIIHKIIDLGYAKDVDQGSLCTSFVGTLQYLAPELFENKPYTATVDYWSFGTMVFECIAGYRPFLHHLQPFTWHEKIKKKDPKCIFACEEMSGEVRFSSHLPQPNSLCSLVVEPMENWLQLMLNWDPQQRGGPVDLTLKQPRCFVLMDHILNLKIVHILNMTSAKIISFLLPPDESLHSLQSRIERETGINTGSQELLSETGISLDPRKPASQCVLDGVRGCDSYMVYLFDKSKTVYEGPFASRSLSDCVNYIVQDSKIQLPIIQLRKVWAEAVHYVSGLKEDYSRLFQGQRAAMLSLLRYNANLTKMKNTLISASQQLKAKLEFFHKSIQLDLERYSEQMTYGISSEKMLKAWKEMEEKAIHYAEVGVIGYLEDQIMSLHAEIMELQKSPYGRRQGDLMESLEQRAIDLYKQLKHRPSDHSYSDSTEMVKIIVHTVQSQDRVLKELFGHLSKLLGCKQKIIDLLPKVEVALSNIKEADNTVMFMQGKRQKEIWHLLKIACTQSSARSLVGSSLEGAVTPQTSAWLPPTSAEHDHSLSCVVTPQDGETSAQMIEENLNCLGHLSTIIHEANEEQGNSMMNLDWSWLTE", "conditions": "at 1 µM"}, "[7]": {"molecular_target": "T3, Inhibitor of nuclear factor kappa-B kinase subunit alpha (Homo sapiens)", "conditions": "at 10 µM"}, "[8]": {"molecular_target": "T4, Inhibitor of nuclear factor kappa-B kinase subunit beta (Homo sapiens) (UniProt O14920)", "T4 sequence (whole entry)": "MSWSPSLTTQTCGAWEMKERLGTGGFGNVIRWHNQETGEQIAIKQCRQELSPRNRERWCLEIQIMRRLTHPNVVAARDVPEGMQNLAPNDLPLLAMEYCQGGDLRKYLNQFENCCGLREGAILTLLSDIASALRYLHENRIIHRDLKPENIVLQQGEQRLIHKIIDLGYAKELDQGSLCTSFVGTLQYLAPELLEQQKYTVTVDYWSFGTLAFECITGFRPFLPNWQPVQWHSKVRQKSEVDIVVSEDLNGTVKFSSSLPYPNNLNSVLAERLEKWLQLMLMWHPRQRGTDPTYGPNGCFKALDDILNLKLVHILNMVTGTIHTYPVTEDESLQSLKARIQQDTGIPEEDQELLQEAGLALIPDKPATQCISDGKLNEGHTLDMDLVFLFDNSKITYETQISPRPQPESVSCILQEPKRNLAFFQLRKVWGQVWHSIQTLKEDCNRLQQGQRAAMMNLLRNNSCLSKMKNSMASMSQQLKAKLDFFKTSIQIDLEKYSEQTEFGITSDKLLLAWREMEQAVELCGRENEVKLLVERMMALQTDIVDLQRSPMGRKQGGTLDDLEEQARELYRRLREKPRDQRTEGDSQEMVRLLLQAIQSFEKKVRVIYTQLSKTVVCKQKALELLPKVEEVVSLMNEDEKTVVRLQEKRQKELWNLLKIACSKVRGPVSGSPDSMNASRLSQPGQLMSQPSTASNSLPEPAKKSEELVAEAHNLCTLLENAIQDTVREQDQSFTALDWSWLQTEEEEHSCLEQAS", "conditions": "at 1 µM"}, "[9]": {"molecular_target": "T4, Inhibitor of nuclear factor kappa-B kinase subunit beta (Homo sapiens)", "conditions": "at 10 µM"}, "[10]": {"molecular_target": "Insulin receptor (Homo sapiens) (UniProt P06213)", "sequence (P06213 28-758 limits assumed)": "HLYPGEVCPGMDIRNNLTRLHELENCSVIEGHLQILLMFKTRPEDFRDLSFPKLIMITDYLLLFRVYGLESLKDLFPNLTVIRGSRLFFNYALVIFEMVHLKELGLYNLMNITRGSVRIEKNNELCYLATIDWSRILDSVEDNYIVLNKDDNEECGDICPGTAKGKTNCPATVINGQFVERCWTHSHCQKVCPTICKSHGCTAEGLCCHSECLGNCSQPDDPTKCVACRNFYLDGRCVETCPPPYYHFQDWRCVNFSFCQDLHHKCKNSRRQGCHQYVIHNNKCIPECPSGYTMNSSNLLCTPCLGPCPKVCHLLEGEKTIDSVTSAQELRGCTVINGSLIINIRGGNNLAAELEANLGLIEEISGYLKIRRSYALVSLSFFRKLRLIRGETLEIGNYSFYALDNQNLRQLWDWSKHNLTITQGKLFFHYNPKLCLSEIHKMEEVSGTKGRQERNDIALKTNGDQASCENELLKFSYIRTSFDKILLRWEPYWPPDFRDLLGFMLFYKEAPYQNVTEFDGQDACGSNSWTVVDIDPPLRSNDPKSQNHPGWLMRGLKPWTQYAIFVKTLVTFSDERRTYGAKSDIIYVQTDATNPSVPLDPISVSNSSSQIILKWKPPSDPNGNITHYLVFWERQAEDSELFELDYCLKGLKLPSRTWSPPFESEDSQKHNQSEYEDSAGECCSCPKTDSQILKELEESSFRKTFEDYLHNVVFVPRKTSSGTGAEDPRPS", "sequence (P06213 763-1382 limits assumed)": "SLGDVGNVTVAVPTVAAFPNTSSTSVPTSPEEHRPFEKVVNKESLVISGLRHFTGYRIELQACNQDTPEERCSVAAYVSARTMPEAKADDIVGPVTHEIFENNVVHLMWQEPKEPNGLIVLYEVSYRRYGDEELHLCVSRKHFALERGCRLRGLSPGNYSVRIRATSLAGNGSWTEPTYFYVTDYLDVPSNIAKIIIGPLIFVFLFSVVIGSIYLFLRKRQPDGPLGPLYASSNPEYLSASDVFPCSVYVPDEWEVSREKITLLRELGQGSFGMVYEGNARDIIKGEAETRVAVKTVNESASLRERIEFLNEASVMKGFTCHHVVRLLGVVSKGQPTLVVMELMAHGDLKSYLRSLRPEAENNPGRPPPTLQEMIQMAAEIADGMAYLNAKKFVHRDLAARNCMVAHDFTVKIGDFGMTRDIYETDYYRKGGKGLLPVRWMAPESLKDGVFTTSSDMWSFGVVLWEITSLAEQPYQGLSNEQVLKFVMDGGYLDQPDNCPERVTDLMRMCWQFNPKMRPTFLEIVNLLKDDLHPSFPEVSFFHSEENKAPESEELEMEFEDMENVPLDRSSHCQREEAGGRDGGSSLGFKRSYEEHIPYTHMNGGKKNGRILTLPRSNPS", "conditions": "at 1 µM"}}, "data": [{"smiles": "CC(C)(C)n1nc(Cc2cccc3ccccc23)c2c(N)ncnc21", "values": [{"measurement": "residual activity", "setting": "[1]", "result": 67, "unit": "%"}, {"measurement": "residual activity", "setting": "[2]", "result": 78, "unit": "%"}, {"measurement": "residual activity", "setting": "[3]", "result": 57, "unit": "%"}, {"measurement": "residual activity", "setting": "[4]", "result": 100, "unit": "%"}, {"measurement": "residual activity", "setting": "[5]", "result": 73, "unit": "%"}, {"measurement": "residual activity", "setting": "[6]", "result": 99, "unit": "%"}, {"measurement": "residual activity", "setting": "[7]", "result": 128, "unit": "%"}, {"measurement": "residual activity", "setting": "[8]", "result": 104, "unit": "%"}, {"measurement": "residual activity", "setting": "[9]", "result": 92, "unit": "%"}, {"measurement": "residual activity", "setting": "[10]", "result": 98, "unit": "%"}]}]}
